In PubChem BioAssay (NCATS):
Values without a mark were called inactive. Records with an inconclusive call do not appear. Where a call stands in place of a potency, no number is given. The source made the active and inactive calls. Unless noted, the call rests on the fitted dose curve; in most records, active means well fitted curve in the direction sought with a large enough effect; inconclusive means small, poorly fitted or top-dose-only effect, or another doubt; inactive means no such curve, though single readings can be large; an effect the other way counts as inactive or inconclusive.

Assays:
[1] = qHTS for Inhibitors of Plasmodium falciparum (DD2) proliferation (AID 504314);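 further: parasite DNA measured by SYBR Green fluorescence after red cell lysis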
Summary of the method: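 P. falciparum Dd2 is grown in erythrocytes with test compound for 72 h at 37C under 5% CO2. Growth is scored by SYBR Green I fluorescence after detergent lysis, relative to artemisinin (0.29 uM) and DMSO controls.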

[2] = qHTS for Inhibitors of Plasmodium falciparum (GB4) proliferation (AID 504315); further: nearly all actives have a fitted effect of over 50% in size
Summary of the method: (§1)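 Parasite growth measured as SYBR Green DNA fluorescence (ex 485, em 535 nm) after overnight lysis following 72 h culture at 37 °C, 0.3% parasitemia, 2.5% hematocrit. Values normalized against DMSO and 0.29 uM artemisinin controls, with plate-stack correction.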

[3] = qHTS for Inhibitors of Plasmodium falciparum (7G8) proliferation (AID 504316); further: series mostly up to about 6.7 µM; nearly all actives have a fitted effect of over 65% in size
Summary of the method: as §1

[4] = qHTS for Inhibitors of Plasmodium falciparum (HB3) proliferation (AID 504318); further: nearly all actives have a fitted effect of over 60% in size
Summary of the method: as §1

[5] = qHTS for Inhibitors of Plasmodium falciparum (CP250) proliferation (AID 504320)
Summary of the method: as §1

[6] = molecular target: Atrial natriuretic peptide receptor 1 (Homo sapiens) (UniProt P16066); experiment: Natriuretic polypeptide receptor (hNpr1) antagonism - Pilot CMLD screen (AID 1347052; calls by dose curve;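 further: HEK293 cells with hNpr1 stimulated by hNppA peptide at 0.1 nM; cGMP level read as GloSensor luciferase luminescence after agonist stimulation; series mostly up to about 9.2 µM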)
[7] = molecular target: Cytochrome P450 2C9 (Homo sapiens) (UniProt P11712); experiment: qHTS Assay for Inhibitors and Substrates of Cytochrome P450 2C9 (AID 883); further: nearly all actives have a fitted effect of over 60% in size
Summary of the method: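 Human CYP2C9 (10nM) hydroxylated Luciferin-H (100uM, at its KM) to luciferin in 25mM KPO4. Compound was preincubated 10 min at 37C, then NADPH regeneration started a 60 min reaction at 37C. Luminescence was read after detection reagent, normalized to 57uM sulphaphenazole.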

[8] = molecular target: Cytochrome P450 3A4 (Homo sapiens) (UniProt P08684); experiment: qHTS Assay for Inhibitors and Substrates of Cytochrome P450 3A4 (AID 884); further: series mostly up to about 57 µM; nearly all actives have a fitted effect of over 50% in size
Summary of the method: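 Luminescent readout of luciferin produced by CYP3A4 (20 nM) dealkylation of Luciferin-PPXE, 25 uM (its KM). NADPH-driven reaction ran 60 min at RT after 10 min compound preincubation; data scaled to 57 uM ketoconazole as 100% inhibition.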

[9] = molecular target: Cytochrome P450 2D6 (Homo sapiens) (UniProt P10635); experiment: qHTS Assay for Inhibitors and Substrates of Cytochrome P450 2D6 (AID 891);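 further: luciferin methyl ether substrate demethylated by CYP2D6 with NADPH regeneration; nearly all actives have a fitted effect of over 60% in size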
Summary of the method: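 Luminescent read-out of luciferin formed by 5 nM human CYP2D6 demethylating 30 uM Luciferin-ME EGE (Km level) over 60 min at room temperature after NADPH regeneration addition. Data normalized to full inhibition by 1.43 uM quinidine.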

[10] = molecular target: Cytochrome P450 2C19 (Homo sapiens) (UniProt P33261); experiment: qHTS Assay for Inhibitors and Substrates of Cytochrome P450 2C19 (AID 899); further: nearly all actives have a fitted effect of over 60% in size; further: potency means the concentration at half of the fitted maximal effect
Summary of the method: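 Human CYP2C19 (5nM) with Luciferin-H EGE at 10uM (its KM) in 50mM KPO4 was preincubated with compound for 10 min at 37C. NADPH regeneration started a 60 min 37C reaction. Luciferin was read by luminescence, normalized to 57uM ketoconazole.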

[11] = molecular target: Cytochrome P450 3A4 (Homo sapiens) (UniProt P08684); experiment: qHTS Assay for Activators of Cytochrome P450 3A4 (AID 885); further: nearly all actives have a fitted effect of over 65% in size
Summary of the method: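 CYP3A4 activity: Luciferin-PPXE O-dealkylation, 25uM substrate, 200mM KPO4, RT throughout. Read-out is luciferase luminescence; higher values reflect activation.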

[12] = qHTS Assay for Identification of Small Molecule Agonists for Hypoxia Response Element Signaling Pathway (AID 914; active means well fitted activation curve with a large enough effect in the signal ratio, with a control signal flat, not every such curve was filed as active; the % refers to the signal ratio); conditions: ME-180 (cervical carcinoma) HRE-bla reporter, beta-lactamase ratio, CoCl2, 17 h; stronger effect = higher value
Summary of the method: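 HRE-bla ME-180 cells, overnight plating in Opti-MEM with 0.5% dialyzed FBS; cpd titration + EC50 CoCl2, 17 h, 37 degrees Celsius; CCF4 2.5 h RT; 460/530 nm ratio; AC50.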

Atrial natriuretic peptide receptor 1 (Homo sapiens), sequence (P16066 whole entry, looked up): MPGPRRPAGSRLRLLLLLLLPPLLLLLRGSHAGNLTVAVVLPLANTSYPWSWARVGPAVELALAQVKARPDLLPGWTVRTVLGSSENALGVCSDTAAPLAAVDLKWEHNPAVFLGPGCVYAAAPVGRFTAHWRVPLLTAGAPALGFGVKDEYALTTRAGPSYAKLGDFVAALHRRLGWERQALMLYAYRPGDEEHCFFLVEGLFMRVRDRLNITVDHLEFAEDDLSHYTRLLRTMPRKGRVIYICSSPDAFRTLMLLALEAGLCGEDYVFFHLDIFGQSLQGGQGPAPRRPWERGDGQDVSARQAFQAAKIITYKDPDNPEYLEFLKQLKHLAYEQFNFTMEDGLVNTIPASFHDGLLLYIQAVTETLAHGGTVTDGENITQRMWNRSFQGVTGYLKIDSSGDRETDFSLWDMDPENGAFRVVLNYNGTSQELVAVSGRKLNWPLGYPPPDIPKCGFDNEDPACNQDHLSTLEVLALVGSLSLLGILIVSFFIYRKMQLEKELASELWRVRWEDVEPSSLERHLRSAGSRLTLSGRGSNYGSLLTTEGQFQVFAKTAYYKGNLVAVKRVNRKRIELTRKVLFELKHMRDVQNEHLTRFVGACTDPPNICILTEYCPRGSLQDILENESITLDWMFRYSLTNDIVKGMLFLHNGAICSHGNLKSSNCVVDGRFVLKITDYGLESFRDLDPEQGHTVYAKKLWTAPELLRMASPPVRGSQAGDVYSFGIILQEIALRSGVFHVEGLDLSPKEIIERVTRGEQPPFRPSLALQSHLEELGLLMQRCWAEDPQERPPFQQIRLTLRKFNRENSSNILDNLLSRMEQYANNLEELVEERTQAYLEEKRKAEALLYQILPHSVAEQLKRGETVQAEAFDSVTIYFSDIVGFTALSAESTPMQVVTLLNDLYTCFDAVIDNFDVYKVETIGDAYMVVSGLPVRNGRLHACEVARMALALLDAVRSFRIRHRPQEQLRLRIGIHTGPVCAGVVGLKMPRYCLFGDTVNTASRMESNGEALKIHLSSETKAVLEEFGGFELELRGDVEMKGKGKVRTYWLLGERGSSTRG
Cytochrome P450 2C19 (Homo sapiens), sequence (P33261 whole entry, looked up): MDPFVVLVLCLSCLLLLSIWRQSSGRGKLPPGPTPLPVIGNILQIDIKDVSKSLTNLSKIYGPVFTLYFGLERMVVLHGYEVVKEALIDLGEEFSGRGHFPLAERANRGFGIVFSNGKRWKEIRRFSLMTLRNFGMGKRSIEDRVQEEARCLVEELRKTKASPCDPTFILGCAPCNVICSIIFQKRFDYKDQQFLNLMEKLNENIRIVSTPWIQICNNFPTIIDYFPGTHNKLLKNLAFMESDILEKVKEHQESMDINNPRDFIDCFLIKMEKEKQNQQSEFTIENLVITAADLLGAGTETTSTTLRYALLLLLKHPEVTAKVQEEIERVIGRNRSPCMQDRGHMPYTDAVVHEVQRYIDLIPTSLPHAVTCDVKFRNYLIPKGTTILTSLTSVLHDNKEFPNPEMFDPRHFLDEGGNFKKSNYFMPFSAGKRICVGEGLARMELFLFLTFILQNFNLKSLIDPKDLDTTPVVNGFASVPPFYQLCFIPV
Cytochrome P450 3A4 (Homo sapiens), sequence (P08684 whole entry, looked up): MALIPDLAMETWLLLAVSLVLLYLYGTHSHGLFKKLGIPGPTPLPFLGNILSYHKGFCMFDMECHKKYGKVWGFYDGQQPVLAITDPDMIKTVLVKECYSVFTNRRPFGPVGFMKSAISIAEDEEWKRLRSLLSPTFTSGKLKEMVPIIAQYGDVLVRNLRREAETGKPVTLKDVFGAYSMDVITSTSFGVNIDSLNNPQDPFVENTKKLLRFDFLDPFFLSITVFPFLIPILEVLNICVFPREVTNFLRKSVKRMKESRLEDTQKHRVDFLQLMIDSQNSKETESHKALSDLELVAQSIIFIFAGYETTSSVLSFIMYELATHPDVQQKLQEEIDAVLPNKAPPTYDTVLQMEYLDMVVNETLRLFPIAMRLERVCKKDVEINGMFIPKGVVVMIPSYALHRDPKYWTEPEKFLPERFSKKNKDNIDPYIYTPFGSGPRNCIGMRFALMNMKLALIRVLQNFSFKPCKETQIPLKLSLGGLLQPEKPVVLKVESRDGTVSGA
Cytochrome P450 2C9 (Homo sapiens), sequence (P11712 whole entry, looked up): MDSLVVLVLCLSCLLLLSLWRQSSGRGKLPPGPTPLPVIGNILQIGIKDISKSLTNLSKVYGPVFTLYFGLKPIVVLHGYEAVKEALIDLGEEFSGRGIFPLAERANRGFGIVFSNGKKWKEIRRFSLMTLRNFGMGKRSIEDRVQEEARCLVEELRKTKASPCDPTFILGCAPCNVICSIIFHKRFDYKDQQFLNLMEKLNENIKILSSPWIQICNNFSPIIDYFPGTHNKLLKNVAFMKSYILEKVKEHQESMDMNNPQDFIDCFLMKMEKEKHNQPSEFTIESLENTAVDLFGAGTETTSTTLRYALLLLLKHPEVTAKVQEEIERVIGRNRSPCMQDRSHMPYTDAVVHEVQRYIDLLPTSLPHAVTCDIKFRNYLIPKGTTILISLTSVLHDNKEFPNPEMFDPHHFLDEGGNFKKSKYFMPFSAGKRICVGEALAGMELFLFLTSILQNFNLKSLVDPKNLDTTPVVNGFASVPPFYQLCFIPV
Cytochrome P450 2D6 (Homo sapiens), sequence (P10635 whole entry, looked up): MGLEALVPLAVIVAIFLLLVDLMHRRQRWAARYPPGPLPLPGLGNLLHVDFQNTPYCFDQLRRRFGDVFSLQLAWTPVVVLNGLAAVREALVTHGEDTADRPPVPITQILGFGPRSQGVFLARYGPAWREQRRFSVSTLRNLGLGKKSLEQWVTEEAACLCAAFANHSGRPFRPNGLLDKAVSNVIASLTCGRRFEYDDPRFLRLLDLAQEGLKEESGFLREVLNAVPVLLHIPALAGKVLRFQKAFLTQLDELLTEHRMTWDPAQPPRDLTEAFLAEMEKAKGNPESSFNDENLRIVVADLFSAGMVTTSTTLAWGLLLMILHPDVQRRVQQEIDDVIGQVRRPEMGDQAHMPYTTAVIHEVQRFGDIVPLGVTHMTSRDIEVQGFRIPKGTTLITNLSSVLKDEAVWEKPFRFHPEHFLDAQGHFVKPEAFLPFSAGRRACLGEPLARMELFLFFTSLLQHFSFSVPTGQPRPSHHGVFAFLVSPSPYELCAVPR

Row | SMILES | Potency [1] | Potency [2] | Potency [3] | Potency [4] | Potency [5] | Potency [6] | activity change, negative = inhibition [7] | activity change, negative = inhibition [8] | activity change, negative = inhibition [9] | activity, negative = inhibition [10] | activity change, positive = activation [11] | Potency [10] | activation [12]
1 | COc1ccc(NC(=O)N2CCc3nc(-c4ccccc4)c4c(c3C2)CO[C@@H](C)C4)cc1 | inactive | inactive | inactive | inactive | inactive | inactive |  |  |  |  |  |  | 
2 | C#CCCCON=C1C[C@@H](O)[C@H](O)[C@H]2[C@@H]3C(=O)N(C[C@@H]4CCCO4)C(=O)[C@@H]3CC[C@H]12 | inactive | inactive | inactive | inactive | inactive | inactive |  |  |  |  |  |  | 
3 | CC1=C(C)CC(c2ccccc2)C(C(=O)c2ccccc2O)C1 (stereo not given) | inactive | inactive | inactive | inactive | inactive | inactive | -27.8% [at 11.4 µM] | -21.6% [at 11.4 µM] | 6.86% [at 11.4 µM] | -23.3% [at 11.4 µM] |  |  | 
4 | C[C@@H]1CC[C@H]2C(=O)NC[C@@H](O)CN2[C@@H]1c1ccc(Br)cc1 | inactive | inactive | inactive | inactive | inactive | inactive |  |  |  |  | -42.5% [at 11.4 µM] | 2000 nM (active) | -3.48%
5 | CC(=O)OC[C@H]1O[C@H](CC=NOC[C@@H](O)[C@H]2O[C@@H]3OC(C)(C)O[C@H]3[C@@H]2O)C=C[C@H]1OC(C)=O | inactive | inactive | inactive |  | inactive | inactive |  |  |  |  |  |  | 
6 | CC1(O)C(=O)C=C2C=C3CCCN3C=C2C1=O (stereo not given) | inactive | inactive | inactive | inactive | inactive | inactive | 3.99% [at 11.4 µM] | -12% [at 11.4 µM] |  | 32.3% [at 11.4 µM] |  |  | 
7 | COC(=O)C(C(C)=O)C(=O)C(Cc1ccccc1)NC(=O)OCc1ccccc1 (stereo not given) | inactive | inactive | inactive | inactive | inactive | inactive | 2.74% [at 11.4 µM] | -19.6% [at 11.4 µM] |  | -11.9% [at 11.4 µM] |  |  | 
8 | COC1=C[C@H](C(=O)NCc2ccccn2)[C@H](C)[C@@H](c2ccccc2)CC1=O | inactive | inactive | inactive |  | inactive | inactive |  |  |  |  |  |  | 
9 | CCN1C(=O)[C@@H]2[C@H]3[C@H](O)[C@H](O)CC(=NO[C@@H]4O[C@H](COC(C)=O)[C@@H](OC(C)=O)[C@H](OC(C)=O)[C@@H]4OC(C)=O)[C@@H]3CC[C@H]2C1=O | inactive | inactive | inactive | inactive | inactive | inactive |  |  |  |  |  |  | 
10 | COC(=O)NC(CCc1ccccc1)C(C(=O)OC)C(=O)OC (stereo not given) | inactive | inactive | inactive |  | inactive | inactive |  |  |  |  |  |  | 
11 | COC(=O)C1=C(C(=O)OC)[C@@H]2Nc3ccccc3[C@@]23C[C@@H](C(=O)OC)N(C(=O)Nc2ccccc2F)C3=N1 | inactive | inactive | inactive |  | inactive | inactive |  |  |  |  |  |  | 
12 | COC[C@H]1O[C@H](c2ccccc2)C=C[C@H]1OCc1cccc(Br)c1 | inactive | inactive | inactive |  | inactive | inactive |  |  |  |  |  |  | 
13 | C=CCN1C(=O)[C@]2(OCCC=C[C@@H]2C)c2cc(OC)ccc21 | inactive | inactive | inactive |  | inactive | inactive |  |  |  |  |  |  | 
